Only some compounds are listed: those with a hit (about 2.5% of all), similar ones and a draw of the others.
ASK1 primary: human ASK1 kinase inhibition, primary screen; inhibition, % at 7.44 µM; AID 1159602; hit rate 0.99% among 22,000; Q99683; AlphaScreen MKK6 phosphorylation by ASK1, luminescence; in the data active = inhibition above about 35%;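 note: 0% = median of compound wells and 100% = no enzyme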
Target sequence (Q99683 whole entry, looked up): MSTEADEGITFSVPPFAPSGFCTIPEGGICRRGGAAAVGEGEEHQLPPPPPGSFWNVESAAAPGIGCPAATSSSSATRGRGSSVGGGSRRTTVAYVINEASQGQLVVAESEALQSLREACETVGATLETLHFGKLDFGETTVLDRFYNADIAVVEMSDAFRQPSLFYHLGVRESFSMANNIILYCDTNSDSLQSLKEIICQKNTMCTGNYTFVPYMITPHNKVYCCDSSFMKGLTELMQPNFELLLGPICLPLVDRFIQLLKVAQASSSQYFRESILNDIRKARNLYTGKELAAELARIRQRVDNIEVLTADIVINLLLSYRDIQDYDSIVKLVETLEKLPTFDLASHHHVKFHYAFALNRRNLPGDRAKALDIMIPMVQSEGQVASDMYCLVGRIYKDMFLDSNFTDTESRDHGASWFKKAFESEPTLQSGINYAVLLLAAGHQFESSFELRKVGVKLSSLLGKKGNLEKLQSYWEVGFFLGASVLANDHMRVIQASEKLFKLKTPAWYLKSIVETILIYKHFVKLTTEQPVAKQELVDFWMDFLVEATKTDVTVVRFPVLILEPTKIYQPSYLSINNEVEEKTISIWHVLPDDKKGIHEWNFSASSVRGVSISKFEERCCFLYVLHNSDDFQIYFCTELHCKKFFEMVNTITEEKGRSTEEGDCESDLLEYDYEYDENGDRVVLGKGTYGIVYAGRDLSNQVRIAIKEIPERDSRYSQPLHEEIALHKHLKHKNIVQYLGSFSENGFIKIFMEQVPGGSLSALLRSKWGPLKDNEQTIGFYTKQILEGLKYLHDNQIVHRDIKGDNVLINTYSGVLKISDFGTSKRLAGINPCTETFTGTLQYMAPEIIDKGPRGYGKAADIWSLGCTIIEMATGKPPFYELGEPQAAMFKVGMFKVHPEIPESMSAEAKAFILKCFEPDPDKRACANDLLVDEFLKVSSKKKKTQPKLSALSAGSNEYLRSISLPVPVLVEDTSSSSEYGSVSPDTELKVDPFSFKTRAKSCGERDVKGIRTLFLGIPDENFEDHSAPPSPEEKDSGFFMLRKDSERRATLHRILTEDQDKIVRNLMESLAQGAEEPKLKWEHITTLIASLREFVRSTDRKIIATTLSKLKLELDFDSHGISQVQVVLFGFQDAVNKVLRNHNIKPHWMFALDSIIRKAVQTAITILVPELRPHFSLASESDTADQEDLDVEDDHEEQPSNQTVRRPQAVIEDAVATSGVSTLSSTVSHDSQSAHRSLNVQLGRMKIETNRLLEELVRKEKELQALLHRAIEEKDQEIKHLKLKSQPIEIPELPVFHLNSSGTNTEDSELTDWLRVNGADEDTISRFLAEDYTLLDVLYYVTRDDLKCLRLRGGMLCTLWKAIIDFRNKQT
ULK1 primary: human ULK1 kinase inhibition, primary screen; O75385; AlphaScreen Atg13 phosphorylation by ULK1, luminescence; inhibition, % at 5.96 µM; hit rate 1.9% among 30,000; AID 1259251; in the data active = inhibition above about 43%;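 note: 0% = median of compound wells and 100% = no enzyme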
Active calls of the source: *; / = not tested or not shown.

SMILES	ASK1 primary	ULK1 primary
COc1ccc(CCNc2nc(Nc3cnccn3)nc3c2ncn3C2CCCCC2)cc1	-0.9	15.2
O=C(NCc1ccccc1)c1cccc(Nc2ccc3ncccc3c2)n1	-1.2	-25.2
Cc1cc(C)cc(NC(=O)N2CCc3nc4cccc(C)n4c(=O)c3C2)c1	/	4.1
CC(C)N(CCNc1nc(Nc2cccc(N(C)C)c2)nc2c1ncn2C1CCCCC1)C(C)C	28.1	3.4
Cc1ncn(-c2ccc(Nc3ncc4cccc(-c5ccncc5)c4n3)cc2)n1	6.3	-33.4
CNC(=O)c1cccnc1Nc1cc(NC(=O)Cc2ccc(OC)cc2)ncc1C(F)(F)F	0.0	43.1*
O=C1CCCN1CCCNc1cc(Nc2ccc3ncccc3c2)ncn1	2.0	2.4
Cc1ccc(-c2nnc3n(Cc4ccc(Br)cc4)c4c(=O)n(C)c(=O)n(C)c4n23)cc1	/	3.6
CC(C)n1cnc2c(NCc3cccc(C(F)(F)F)c3)nc(Nc3ccccc3)nc21	6.5	-24.5
CC(C)n1cnc2c(Nc3ccc(Oc4ccccc4)cc3)nc(Nc3ccccn3)nc21	3.4	4.8
Cc1cc(Nc2ccc(N3CCOCC3)cc2)nc(Nc2ccccc2)n1	42.0*	6.6
COc1cc(Nc2cc(C)nc(-c3ccc(C(=O)NC4CC4)cc3)n2)cc(OC)c1OC	3.2	-9.4
CC(=O)Nc1ccc(NC(=O)c2ccnc(-c3ccc(C(=O)NC4CC4)cc3)c2)cc1	7.2	44.2*
Cc1ncc(CSSCc2cnc(C)c(O)c2CO)c(CO)c1O	/	46.6*
COc1ccc(CCNc2nc(Nc3nc4ccccc4n3C)nc3c2ncn3-c2ccccc2)cc1	10.3	3.1
c1ccc(OCCNc2nc(Nc3cccnc3)nc3nc[nH]c23)cc1	14.1	48.1*
O=C(Nc1ccc(N2CCOCC2)cc1)c1ccc2nc(N3CCOCC3)sc2c1	17.9	33.1
CNC(=O)c1ccccc1Nc1cc(NC(=O)C2CCc3ccccc32)ncc1C(F)(F)F (stereo not drawn)	3.5	34.5
COc1cc(Nc2ccnc(-c3ccc(C(=O)NC4CC4)cc3)n2)cc(OC)c1OC	-0.3	45.2*
CN(C)c1cccc(Nc2nc(NCCO)c3ncn(Cc4ccc(C(F)(F)F)cc4)c3n2)c1	7.5	53.7*
Cc1cc(NCCN(C(C)C)C(C)C)nc(-c2ccc(N3CCOCC3)nc2)n1	-1.4	2.7
c1cc(-n2cnc(N3CCOCC3)n2)ccc1Nc1ncc2cc(-c3cn[nH]c3)ccc2n1	8.8	11.4
O=C(NCCCN1CCCC1=O)c1cc(Cl)nc2ccccc12	-14.1	-24.5
O=C(Nc1ccc(N2CCOCC2)cc1)c1cnc(N2CCN(c3ccccn3)CC2)s1	0.5	-6.3
c1ccc(Nc2cc(Nc3ccc4c(c3)OCO4)ncn2)cc1	4.4	5.8
SMILES	ASK1 primary	ULK1 primary
N#Cc1cc(-c2ccnc(Nc3ccc(N4CCC(O)CC4)cc3)n2)cc(N2CCOCC2)c1	32.1	-62.0
Cn1cc(-c2nc(Nc3ccc(-n4cnc(N5CCOCC5)n4)cc3)ncc2F)cn1	-37.0	19.1
O=C(Cc1cn(-c2ccc(NCCCN3CCCC3=O)nn2)c2ccccc12)Nc1ccc(N2CCOCC2)cc1	-0.7	47.3*
Oc1ccc(Cl)c2cccnc12	/	11.4
CC(C)S(=O)(=O)Nc1ccc(-c2ccnc(Nc3ccc(S(N)(=O)=O)cc3)n2)cc1	-8.6	50.3*
CCCCCCCCCCCCCCCC[N+](C)(C)CC	/	-10.1
O=C(NCCN1CCOCC1)c1cccc(-c2n[nH]c3ccc(Nc4ccccc4Cl)cc23)c1	-3.0	-34.1
c1ccc(-n2cnc3c(NCc4cccnc4)nc(Nc4cccnc4)nc32)cc1	-9.8	24.9
CN(C)c1cccc(Nc2nc(NCCO)c3ncn(CCN4CCCC4=O)c3n2)c1	1.1	36.3
O=C(CCl)Nc1nc(-c2ccc(Br)cc2)cs1	/	44.6*
Cc1ccc(-c2cccc3cnc(Nc4ccc(F)cc4)nc23)cn1	-55.9	24.2
COc1cc(Nc2nc(NCc3ccccc3)c3[nH]cnc3n2)cc(OC)c1OC	-18.7	67.4*
CNC(=O)c1ccccc1Nc1cc(NC(=O)Cc2ccc(N)cc2)ncc1C(F)(F)F	10.2	68.2*
Cc1c[nH]c(=O)c2cccc(NC3CCN(C(=O)C(N)c4ccc(Br)cc4)CC3)c12 (stereo not drawn)	10.8	13.6
N#Cc1ccc(Br)cc1/C=C/C(=O)NCCO	/	3.1
O=C(N/N=C/c1c[nH]c2ccccc12)C(O)(c1ccccc1)c1ccccc1	/	-8.4
O=C(Nc1ccccc1)c1cccc(-c2ccccc2)c1	-6.3	-4.4
O=C1CCCN1CCCNc1ccnc(NCCCN2CCCC2=O)n1	-5.7	0.0
Oc1ccc(CCNc2nc(Nc3ccccc3)nc3nc[nH]c23)cc1	-26.0	36.3
COc1cc(/C=N/Nc2nncn2/N=C/c2ccc(O)c(OC)c2)ccc1O	/	51.4*
CNC(=O)c1cc(F)ccc1Nc1cc(Nc2ccc3c(c2)CC(=O)N3)ncc1C(F)(F)F	15.7	65.5*
O=c1[nH]ccc2c(S(=O)(=O)N3CCCNCC3)cccc12	-18.4	45.8*
COc1ccc(-c2nc(NCc3cccnc3)c3[nH]cnc3n2)cn1	-14.5	8.5
COc1cc(Nc2cc(C)nc(Nc3ccc(-n4ccnc4)cc3)n2)cc(OC)c1OC	8.1	-12.1
NC(=O)c1ccccc1Nc1nc(Nc2ccc(F)cc2)ncc1Cl	-66.1	84.9*
SMILES	ASK1 primary	ULK1 primary
NC(=O)c1ccc(-c2nc(NCc3nc4ccccc4[nH]3)c3ncn(CCN4CCCC4=O)c3n2)cc1	-7.4	7.0
Cc1ncn(-c2ccc(Nc3ncc4cccc(-c5ncco5)c4n3)cc2)n1	-11.3	71.9*
c1ccc(Oc2ccc(Nc3nc(N4CCOCC4)nc4c3ncn4-c3ccccc3)cc2)cc1	26.1	1.3
COc1ccc(C(=O)c2oc3ccc(NC(C)=O)cc3c2C)cc1	/	57.5*
NC(=O)c1ccc(Nc2ncc(Cl)c(-c3ccccc3)n2)cc1	9.4	31.1
Cn1cc(-c2nc(Nc3ccc(-n4cnc(N5CCC(O)CC5)n4)cc3)ncc2Cl)cn1	-94.9	70.8*
CNC(=O)c1ccccc1Nc1cc(NC(=O)Cc2ccccc2)ncc1C(F)(F)F	-8.7	57.6*
O=C(Nc1ccc(N2CCOCC2)cc1)c1cncc(-c2ccc(N3CCOCC3)nc2)c1	10.5	15.4
Cc1ncn(-c2ccc(Nc3ncc4cccc(Nc5ccccc5)c4n3)cc2)n1	33.0	-7.0
O=C1C(=O)c2ncccc2-c2cccnc21	/	38.2
O=C(O)c1c(Cl)c(Cl)c(Cl)c(Cl)c1-c1c2cc(I)c(=O)c(I)c-2oc2c(I)c(O)c(I)cc12	/	44.6*
Cn1ncnc1-c1ccccc1Nc1nc(Nc2ccc(N3CCOCC3)cc2)ncc1Cl	-8.0	78.0*
CN(C)C(=O)C(=O)c1c[nH]c2ccc(Nc3cc(Nc4ccccn4)c(C(F)(F)F)cn3)cc12	18.8	45.4*
COc1ccc(CC(=O)Nc2cc(Nc3ccccc3-c3ncco3)c(C(F)(F)F)cn2)cc1	-0.9	5.2
Cc1ncn(-c2ccc(Nc3nccc(-c4ccc(N5CCC6(CC5)OCCO6)c(C#N)c4)n3)cc2)n1	1.3	-0.6
CC(=O)Nc1ccc(Nc2cc(-c3ccc(N4CCOCC4)nc3)nc(N)n2)cc1	-10.4	-6.9
CNc1nc(C2COc3ccccc3O2)nc2ccc(-c3cn[nH]c3)cc12 (stereo not drawn)	9.6	-19.6
